Compound activity as filed in PubChem BioAssay.
CYP2C9 activ – CYP2C9 (human) activation | activation factor at 5 µM | P11712 | recombinant CYP2C9, luciferin-H conversion, luminescence; active compounds read high; factor 1 = untreated enzyme, 0 = blocked | AID 1024 | 1.4% of 96,000 active;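 active means activation factor of 2 or more for CYP2C9 at a 5 µM dose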
Pyk2 oligo antag – blocks oligomerization of human Pyk2 in cells. Q14289. Q293 cells, Pyk2 FERM NanoBiT luminescence; active compounds read low. z-score (the deposit names both 25 µM and 10 µM). 0.83% of 99,000 active;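 active means Z-score of -3 or lower, scaled per plate to the spread of control and sample wells; inactive means z-score above -3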;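 further: negative z-score means lost luminescence so less FERM oligomerization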
Target sequence (Q14289 whole entry, looked up): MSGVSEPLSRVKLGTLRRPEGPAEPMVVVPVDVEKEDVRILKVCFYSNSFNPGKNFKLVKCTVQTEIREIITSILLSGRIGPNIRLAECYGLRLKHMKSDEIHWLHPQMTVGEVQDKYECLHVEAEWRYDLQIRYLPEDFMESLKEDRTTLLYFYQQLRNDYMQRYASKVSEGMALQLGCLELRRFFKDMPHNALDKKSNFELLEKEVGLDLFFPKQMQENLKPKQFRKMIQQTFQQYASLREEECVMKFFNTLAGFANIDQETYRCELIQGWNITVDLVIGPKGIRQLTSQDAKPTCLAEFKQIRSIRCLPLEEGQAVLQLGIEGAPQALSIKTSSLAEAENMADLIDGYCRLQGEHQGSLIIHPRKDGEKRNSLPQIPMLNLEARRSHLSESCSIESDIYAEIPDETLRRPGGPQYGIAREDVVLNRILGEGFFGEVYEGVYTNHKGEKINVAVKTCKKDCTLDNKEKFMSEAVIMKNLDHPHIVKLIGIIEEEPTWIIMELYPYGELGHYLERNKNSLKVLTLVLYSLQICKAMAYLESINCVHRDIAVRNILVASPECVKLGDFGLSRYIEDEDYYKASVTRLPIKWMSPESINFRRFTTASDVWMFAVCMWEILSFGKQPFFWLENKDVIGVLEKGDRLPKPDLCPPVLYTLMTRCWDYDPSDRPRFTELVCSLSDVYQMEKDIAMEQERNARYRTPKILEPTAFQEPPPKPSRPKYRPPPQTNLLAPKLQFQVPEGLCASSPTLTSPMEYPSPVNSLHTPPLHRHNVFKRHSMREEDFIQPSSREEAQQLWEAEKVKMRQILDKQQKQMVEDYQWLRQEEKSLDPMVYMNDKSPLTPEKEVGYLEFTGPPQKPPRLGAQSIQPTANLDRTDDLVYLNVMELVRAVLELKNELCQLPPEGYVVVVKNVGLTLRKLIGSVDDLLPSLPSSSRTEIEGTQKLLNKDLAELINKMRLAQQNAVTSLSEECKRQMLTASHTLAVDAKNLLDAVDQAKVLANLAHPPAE
CYP2C19 activ – increases human CYP2C19 enzyme activity; P33261; recombinant CYP2C19, luciferin-H EGE luminescence; active compounds read high; 0 = fully inhibited enzyme, 1 = untreated enzyme; activation factor at 5 µM; 96,000 tested, under 10 active;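 active means activation factor of at least 2 at 5 µM in the primary screen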
CYP2C9 inh – human CYP2C9 inhibition; CYP2C9 Supersomes, luciferin-H conversion, luminescence; 20% of 96,000 active; P11712; AID 777; inhibition, % at 5 µM;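 active means blocking of liver enzyme CYP2C9 beyond about 50% at 5 µM, limit read from the data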
CYP2C19 inhib – human CYP2C19 inhibition; CYP2C19 Supersomes, luciferin-H EGE luminescence, 30 min; inhibition, % at 5 µM; 21% of 96,000 active; AID 778;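 active means CYP2C19 inhibition above a set limit at 5 µM in the primary screen, cut at about 50% in these data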
A number is an active result; i = inactive; nt = not tested or not shown. Compounds with a hit are over-represented: about 28% of the library has one in this group of screens.

SMILES	CYP2C9 activ	Pyk2 oligo antag	CYP2C19 activ	CYP2C9 inh	CYP2C19 inhib
CCCNC(=O)NC(C(=O)OC)C12CC3CC(CC(C3)C1)C2 (stereo not drawn)	i	i	i	i	69
CCS(=O)(=O)N1CCC(NC(C)=O)(c2ccccc2)CC1	i	i	i	i	i
Fc1cc(F)c(F)c(SCCc2ccncc2)c1F	i	i	i	74	81
Cc1ccc(C(C)C)c(OCC(=O)Nn2c(C)nc3ccccc3c2=O)c1	i	i	i	84.4	i
COc1ccc(NC(=O)N(CCO)Cc2cc3c(C)cc(C)cc3[nH]c2=O)cc1	i	i	i	i	i
Fc1ccccc1NC(=S)NN(Cc1ccccc1)c1ccccc1	i	i	i	82.3	95.4
CC(C)(C)NC(=O)COC(=O)/C=C/c1ccccc1[N+](=O)[O-]	i	i	i	i	i
COc1cc(CNCCc2ccc(S(N)(=O)=O)cc2)ccc1OCc1ccc(Cl)cc1	i	i	i	i	53.1
COc1ccccc1CNC(=O)c1nn(-c2ccc(C)cc2)c(=O)c2c1c1ccccc1n2C	i	i	i	65	i
O=C(Nn1cnc2ccccc2c1=O)C1CCCCC1	i	i	i	i	i
CC(C)CC(=O)Nc1cccc(C(=O)Nc2ccccc2C(=O)O)c1	i	i	i	74	i
CCOc1ccccc1C(=O)OCC(=O)Nc1ncc(C(F)(F)F)cc1Cl	i	i	i	i	93
CCN(CCO)c1nc(SC)nc2c1sc1nc(-c3ccco3)c3c(c12)CCC3	i	i	i	i	i
COc1ccc(NC(=O)c2ccco2)cc1NC(=O)c1cccnc1	i	i	i	i	i
Cc1sc2ncnc(NCCc3ccc(S(N)(=O)=O)cc3)c2c1C	i	i	i	i	i
CNC(=O)Nc1cccc(C(F)(F)F)c1	nt	i	nt	nt	nt
Cc1cccc(C)c1OCC(=O)Nn1c(C)nc2ccccc2c1=O	i	i	i	63.9	i
Cc1cc(NC(=O)CSc2nc3ccccc3n2CC(=O)N2CC(C)CC(C)C2)no1 (stereo not drawn)	i	i	i	i	i
Cc1ccccc1CSc1nnc(C)c(=O)[nH]1	i	nt	i	63	i
CCOC(=O)C1CCN(C(c2cccnc2)c2c(NC(=O)c3ccco3)sc(C)c2C)CC1 (stereo not drawn)	i	i	i	82	60
COc1ccc(-n2c(CNC(=O)c3cc(OC)c(OC)c(OC)c3)n[nH]c2=S)cc1	i	i	i	i	i
COc1ccc(-n2c(COc3ccccc3)nnc2SCC(N)=O)cc1	i	i	i	i	62.6
c1ccc(Cn2nnnc2CN2CCOCC2)cc1	i	i	i	i	i
COc1ccccc1OCC(=O)Nc1ccccn1	i	i	i	i	i
Nc1nnc(SCc2ccc(F)cc2Cl)s1	i	i	i	i	91
SMILES	CYP2C9 activ	Pyk2 oligo antag	CYP2C19 activ	CYP2C9 inh	CYP2C19 inhib
Cc1ccc(S(=O)(=O)N/N=C\c2cn(-c3ccccc3)nc2-c2ccccc2)cc1	i	i	i	67	i
CCCn1c(SCC(=O)Nc2sc(C)c(C)c2C(=O)OC)nc2c1c(=O)n(C)c(=O)n2C	i	nt	i	i	i
COc1ccc(NC(=O)CSc2nnc(-c3cccs3)n2C)cc1OC	i	i	i	i	i
Cn1nnnc1SCc1cccc(CSc2nnnn2C)n1	i	i	i	i	98
Cc1nn(-c2ccccc2)c(C)c1/C=N/N1CCN(c2ccccc2)CC1	i	i	i	i	i
O=C(COc1ccccc1)NC(NC(=S)Nc1ccccc1O)C(Cl)(Cl)Cl (stereo not drawn)	i	i	i	83	93
c1ccc2c(N3CCOCC3)nc(-c3ccncc3)nc2c1	nt	i	nt	nt	nt
O=C(COC(=O)c1cc(S(=O)(=O)N2CCOCC2)cs1)c1ccccc1	i	i	i	i	i
CC1(C)Cc2c(C#N)c(N)sc(=S)c2CO1	i	i	i	68	i
O=C(CSc1ncccn1)NCc1ccc(F)cc1	i	i	i	i	i
CCc1sc(C(=O)Nc2cccc(C(C)=O)c2)cc1C	nt	i	nt	nt	nt
COC(=O)c1ccc(CSc2nc3ccccc3c(=O)n2CC(C)C)o1	i	i	i	56.8	i
O=c1c2cc3c(cc2[nH]c(=S)n1Cc1ccco1)OCO3	i	i	i	i	78
CC(C)Cc1nnc(NC(=O)CSc2ccccn2)s1	i	i	i	i	56
Cc1c(C)n(C)c2ccc(C(=O)Nc3cccc4ccccc34)cc12	3.7	i	i	i	i
CCCOc1ccc(N2C(=O)CC(N3CCN(c4ccccc4F)CC3)C2=O)cc1 (stereo not drawn)	i	i	i	i	i
O=C(O)CCn1cnc2ccccc2c1=O	i	i	i	i	i
CC1(C)NC(=O)N(CCCCOc2ccc(Br)cc2Cl)C1=O	i	i	i	66	99
CCOC(=O)c1sc(NC(=O)Nc2ccc(Cl)cc2)nc1C	i	i	i	i	i
COc1ccc(-c2nnn(CC(=O)N(Cc3ccccc3Cl)C(C(=O)NCC3CCCO3)c3ccco3)n2)cc1 (stereo not drawn)	i	i	i	i	i
COc1ccc(NC(=O)CSc2nccn2-c2ccccc2)cc1	i	i	i	68.8	86.4
CCC(c1nnc(SCC(=O)NCCc2ccc(Cl)cc2Cl)o1)N(C)C (stereo not drawn)	i	i	i	58.2	79.4
COc1ccccc1-c1cc(C(=O)NCCc2ccccc2)no1	3.7	i	i	i	i
O=C(N1CCCCC1)C12CC3CC(C1)CC(C(=O)N1CCCCC1)(C3)C2	i	i	i	64	66
Cc1ccc(CSc2nc3c(c(=O)[nH]c(=O)n3C)n2CCC(C)C)cc1	i	nt	i	74.7	61.1
SMILES	CYP2C9 activ	Pyk2 oligo antag	CYP2C19 activ	CYP2C9 inh	CYP2C19 inhib
Cc1c(Cl)cccc1N1C(=O)CC(N(O)c2ccccc2)C1=O (stereo not drawn)	2.6	i	i	i	93.7
NC(=O)c1cnn2c1NC(c1ccc(F)cc1)CC2C(F)(F)F (stereo not drawn)	i	i	i	54	62
CCCCc1ccc(N2C(=O)[C@@H]3C(CC(N)=O)NC4(C(=O)Nc5ccc(F)cc54)[C@@H]3C2=O)cc1 (stereo partly drawn)	i	i	i	i	i
O=C(Nc1ccc2c(c1)OCO2)C1CCCN1C(=O)NCc1ccccc1 (stereo not drawn)	i	i	i	72	97
O=C(Nc1ccc2c(c1)OCCO2)c1cc2sccc2n1Cc1ccc(F)cc1	i	-3.1	i	78	60
Cc1nn(Cc2ccc(Cl)c(Cl)c2)c(C)c1NC(=O)c1cn(-c2ccccc2)nc1-c1ccccc1	i	i	i	90	i
Cc1cc(C(=O)NCc2ccc(C(=O)O)o2)c(C)o1	i	i	i	i	i
CC1CCN(c2ncnc3c2cnn3Cc2ccc(Cl)cc2)CC1	i	i	i	76	i
Cc1c(NC(=O)C2CCCN2S(=O)(=O)c2ccc(Cl)cc2)c(=O)n(-c2ccccc2)n1C (stereo not drawn)	i	i	i	i	i
N#CC(C(=O)NCCc1ccccc1)c1nc2ccccc2nc1N1CCOCC1 (stereo not drawn)	i	i	i	i	i
CCNC(=O)C(=O)NCCc1ccc(Cl)cc1	i	i	i	i	59
Brc1ccc2[nH]c3c(N4CCc5ccccc5C4)ncnc3c2c1	i	nt	i	92	i
